# The whole screen tested about 53,000 sequences, of which about 3,700 (7%) were called active.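 How the source made its calls: active means gene knockdowns whose robust z-score for IL-1 alpha signal is at least 2 or at most -2, so actives lie on both sides; inactive means the rest.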 Shown is part of a subset that was picked to be rich in actives.
# Test: Components of the Cytosolic LPS Sensing Pathway: Gene Identification via Genome-wide siRNA Screen
# Conditions: RAW264.7 macrophages, IL-1a HTRF, actives lie on both sides, screened at 100 nM (by protocol), cells primed 5 h with Pam3CSK4 first
# Excerpt: Non-canonical inflammasome activation by cytosolic LPS is a critical component of the host response to Gram-negative bacterial infection, however we lack a comprehensive understanding of the cellular processes that control this pathway. Here we describe a genome-wide siRNA screen to identify genes regulating the mouse macrophage IL-1 alpha response to cytosolic LPS.
# RAW264.7 cells were maintained in complete DMEM media, comprising DMEM with 4.5 g/L glucose, 10% FBS (Gemini Bio-Products, West Sacramento, CA), 2 mM Glutamine (Lonza) and 20 mM HEPES (Lonza), hereafter complete DMEM.
# The RNAi screen was conducted in 384-well format using the Ambion Silencer Mouse Genome siRNA Library (#4391425), which consists of three unique, nonoverlapping, nonpooled siRNAs for each of 17,000 gene targets. siRNA reagents ([…]) were stamped into 384-well white flat-bottom microplates (Corning, 3570) using a Velocity11 VPrep liquid handling system (Agilent) integrated into a BioCel robotic platform (Agilent) in columns 1-22, leaving columns 23-24 empty for negative (Ambion, Negative control #1) and positive (mouse Casp4) controls, respectively. The median value of each plate's negative control column was used to normalize sample wells, and the positive control was used to assess transfection efficiency and assay performance.
# Lipofectamine RNAiMAX Transfection Reagent ([…]; Invitrogen) was added in […] serum-free, antibiotic-free media to plate wells using a Thermo Scientific Matrix WellMate and Microplate Stacker. Plates were incubated for 45 min at room temperature to allow for the sufficient formation of siRNA-lipid complexes. Cells were seeded at a density of 1x10^4 cells per well in 20 microL media containing 20% (vol/vol) FBS without antibiotics. The final concentration of siRNA in each well was 100 nM. Cells were cultured for 48h at 37 degrees C in 5% CO2 before addition of […] of TLR ligand Pam3CSK4 for 5 hours. The medium was then removed, replaced with […] growth media and cell were transfected with […] of LipidA and TransIT-TKO (Mirus) for 24 hour. At the end of the LipidA treatment, […] of supernatant was transferred to a 384 Greiner Bio-one non-binding low volume plate and […] of IL-1a HTRF reagent (Cisbio, 62MIL1APEH) was added and incubated at room temperature overnight. The plates were read on an EnVision plate reader (PerkinElmer). Cell viability was measured by adding 20ul Cell Titer Glo to the original plate and running a luminescence read on the EnVision. The quantified IL-1a signal for each siRNA gene-targeted well was divided by the median of the negative control wells and multiplied by 100 to achieve a negative control normalized value for each well/siRNA. This normalized value was then used to generate a robust z-score by first taking the log of each value and then by subtracting the median and dividing by the […].
row,Sequence,z-score
1,GGCUUUGAACACCAGUGAATT against Rpp21,-0.453 (inactive)
2,GGGAAUCCUAGACAUGCUGTT against Nphp4,-1.91 (inactive)
3,CGAAUCAUGUGUUUGCACATT against Camkk2,1.21 (inactive)
4,CGGAAUGUAGGACACGAAUTT against Ltb,-0.267 (inactive)
5,CCCAGCAACUACUGGAAACTT against Tas2r139,-0.293 (inactive)
6,CCGGUUACCAAUUGAUAAATT against Smc3,-1.15 (inactive)
7,CCCUAACCUCAUUUCAUGUTT against Vmn1r63,-1.01 (inactive)
8,GGAUGUGGUGGUAUUAGACTT against Phykpl,2.5 (active)
9,GGCCAACUUUUUUCACCCATT against Git1,-2.19 (active)
10,GCGCGUGACAAGGAGGAUUTT against Ska3,1.03 (inactive)
11,CGAUUUCCUUGGCACCAAUTT against Arhgap1,-0.675 (inactive)
12,CCCUAUCGUGAUUUAUUGGTT against C130073F10Rik,-1.33 (inactive)
13,GGUUGAUGGGAAAACAAUATT against Rab11a,-0.6 (inactive)
14,CCAAUUUUGUCAUAGGACATT against Plbd1,-0.107 (inactive)
15,GCCAUAGGCUCAUCUUUACTT against Ankib1,-1.61 (inactive)
16,CCAUUGGUUUUGAGGAUAUTT against Pomp,-1.18 (inactive)
17,GGACACAUGGUGUUGACCATT against Parp12,0.0379 (inactive)
18,GGUGUUUGUUUCUAACUUCTT against Glcci1,-0.434 (inactive)
19,CCGCUUUUCAUAACACGAATT against Obp2a,0.037 (inactive)
20,GGGUGUCUUUCCUGUGUGATT against Pkmyt1,-0.804 (inactive)
21,GGACCGGUGUAAGCUUCGATT against Hinfp,2.05 (active)
22,GGUGAUGCUUCUUGGAGACTT against Rab37,-0.59 (inactive)

row,Sequence,z-score
1,GGAUCAGAGAAGGAAAAAATT against Hspa12a,-1.98 (inactive)
2,CCCAUUUGCUCUGUGGAUCTT against Tha1,0.289 (inactive)
3,CCUCUCAUGUAUCCUGUGATT against Olfr292,-0.205 (inactive)
4,GCUUAUUGAACUAUUGUUGTT against Trpc4,3.72 (active)
5,GUGAGUAGGUAGGAAGCAUTT against Cd200r2,-2.56 (active)
6,CCAUACAUCAGUACUUACCTT against Olfr553,0.477 (inactive)
7,GCACUUCAAUCCAGUGUCUTT against Pdgfd,-1.27 (inactive)
8,GGAAAGAAGCAGCGGACUUTT against Nme7,2.29 (active)
9,GGUCAAAGAACAAAAAGAATT against Muc13,-0.176 (inactive)
10,GGAACAGGCAACAUGAUUGTT against Nlgn3,0.376 (inactive)
11,GCUGAAGAGGCGCAUACAUTT against 2610318N02Rik,3.07 (active)
12,CCAGACACGCAUUGCGAAATT against H2-M2,0.357 (inactive)
13,GGUUUCUUGCCAAGAAAUUTT against Asic5,-0.359 (inactive)
14,GCCAUAUAUCUGCUAUCAUTT against Clvs2,2.34 (active)
15,GGAAGACACUCCUCUGCUCTT against Oca2,1.63 (inactive)
16,GGCUAACUUUAGUGAGGUATT against 3110070M22Rik,0.233 (inactive)
17,GGCAGUAGUUAGCAAAUAUTT against Ska1,-1.24 (inactive)
18,CGUGGACUCUAUAAUCAACTT against Map7d1,2.47 (active)
19,GGACCAGAGGAGAUUUCAATT against Ern2,1.56 (inactive)
20,CCAAACGGAAGUAUCUUAUTT against Tmem128,0.246 (inactive)
21,GGAGAAGGAUCUGAACGAGTT against Nog,-1.24 (inactive)
22,GGUGUUUGAAGAGCUGACATT against Pde6b,-1.85 (inactive)

row,Sequence,z-score
1,GCAGAAGCGUGGCAUUGUATT against Ins2,0.5 (inactive)
2,CCUACUCCACGGGUAUUUUTT against 1700065D16Rik,-0.331 (inactive)
3,CCAGAAGCCAUUAACUAUGTT against Lck,-0.479 (inactive)
4,CGGUUUACAUUCCUGACUUTT against Plekho2,1.42 (inactive)
5,GCAGAGUCACCUUACUAACTT against Fam122b,-0.0407 (inactive)
6,GGAAAGAAUCCACUUGCAUTT against Xkr5,-1.35 (inactive)
7,GGCCACUGAUCAACUAAAGTT against Zfp110,2.27 (active)
8,GGGUGACAGGGCAUGAGAATT against Macroh2a3,0.611 (inactive)
9,GCUUCGGAAUCGGUUACCATT against Alg2,-1.28 (inactive)
10,CAGCGAUCCAAGUACCUGGTT against Mbp,0.568 (inactive)
11,GGACUCACAGUUAAAAGUATT against Gtse1,1.2 (inactive)
12,GGAACUGUGUGUCUUCUCCTT against Kcns3,-1.78 (inactive)
13,GGUCGACAUUUUGAAGGAGTT against Fthl17e,-2.63 (active)
14,GCUAUAAGGCUUAAUAGGGTT against Dleu7,1.97 (inactive)
15,GGCCAGAGUAUCGAUGUUCTT against Slc25a14,-0.566 (inactive)
16,CCUCAAGGCAGUUCAUAUUTT against Zfp790,-0.334 (inactive)
17,CCCGUAAGGUAACAAACCGTT against Polr3k,-1.14 (inactive)
18,GGUUGACACUCUGAGGGAATT against Pld2,-0.175 (inactive)
19,GGAACAUCAUCAACCACUATT against Olfr911-ps1,-1.53 (inactive)
20,GGACCUGAAGGCUGAAAUUTT against Ing4,3.08 (active)
21,CGGUCCCAAACGGUCAAGUTT against Tafa2,1.69 (inactive)
22,GCUCUAUGGAGACCUAAAGTT against Sdha,-0.378 (inactive)

row,Sequence,z-score
1,CGAACCUGUUGACGGAUUCTT against Wnt1,0.563 (inactive)
2,CCUGAAAGCUAAUAUGAAATT against Defb44-ps,0.0593 (inactive)
3,AGUAUUCUUUGCUUUCCUUTT against Olfr822,0.731 (inactive)
4,GGCUGUCUUGUCCAAAUGUTT against Olfr1357,-2.9 (active)
5,CCACAGCCAAAUGCACAAGTT against Platr26,0.31 (inactive)
6,GGCAUUGGUGUUUCAUUAATT against Gpm6a,1.2 (inactive)
7,GGUUCCUAAACAUACUUGUTT against Swi5,0.478 (inactive)
8,GGUUAAGCAGAAAUUAAGATT against Supt20,-0.551 (inactive)
9,GGUUCACAGAUGAUACCUUTT against Rab18,4.59 (active)
10,GGUGAAGAGGAAGAUCCUGTT against Ctdnep1,0.421 (inactive)
11,CCAUUGAUAUUAAAUCGCUTT against Pik3cg,-0.244 (inactive)
12,GGAACCAACAGAGAAAACUTT against Hr,0.317 (inactive)
13,GGGACCGUCUUAAACAUCUTT against Rsl1d1,2.92 (active)
14,GGCCCUUCCAGAAGAUACATT against Speer3,-1.1 (inactive)
15,GGCUUUGAGAGGAACACCATT against Sh2d4b,-2.49 (active)
16,GCUGGAAGAUAGUGCUUUUTT against Itpr1,5.23 (active)
17,GGGUACAUCUAACUUGAAUTT against Tnfrsf10b,-0.411 (inactive)
18,GGUUUCCAUGGUAACGUGGTT against Tns1,2.24 (active)
19,GGAUAUCAAGGGAUCAGACTT against Chchd4,0.00163 (inactive)
20,GGGCAAGUUUUUUUUUCUUTT against Sf3a2,0.586 (inactive)
21,CGCACCUUUCUUUGGAAUGTT against Rab1b,1.72 (inactive)
22,GCAGGCAUCGUGUUUACCATT against Cdh20,1.86 (inactive)

row,Sequence,z-score
1,CGUGUUCUAUGAUGGUAAUTT against Selenoo,-0.197 (inactive)
2,GGAGAAGAAGUGCUUCCCUTT against Gls2,-2.81 (active)
3,GGAGCAUCCUGGCAAACAGTT against Slc51b,-1.32 (inactive)
4,GGGACACACCAUCAAAAGGTT against Kank4,-2.32 (active)
5,GGCUCUAAGCUAAAUAAAGTT against Kbtbd4,-0.249 (inactive)
6,GGGCAAAAUCGUGUCAAGCTT against Dpp9,0.253 (inactive)
7,GGAACUGGAAAACUUCAAATT against Mrvi1,1.04 (inactive)
8,GGACAGGUACUUUUCCCUGTT against Gnpda2,-1.19 (inactive)
9,GGAUUCUAGGAGAGAAUCATT against Cplx3,0.897 (inactive)
10,GCCACGAGUUCUUUGAAGCTT against Ubxn6,-0.15 (inactive)
11,GCGCACACCCUACUUGAUUTT against Pcdh20,1.08 (inactive)
12,GCAUUCAGACCAUGACACUTT against Trim30d,0.914 (inactive)
13,GGAUACUCUCAGGACGUGATT against Ncbp2,-2 (active)
14,GGAUAACGUAAUGAAGAUCTT against Fgfr1,-0.866 (inactive)
15,GGAGCGAUUUGCUGGUGUGTT against Rps16,1.19 (inactive)
16,GGCAUGUAGGGUUUUGUUUTT against 9830163H01Rik,-0.605 (inactive)
17,GGCAACUGAAAUGUUUGUUTT against Rap2c,2.14 (active)
18,CGGUAAACUGGUUUUACUUTT against Otulin,1.8 (inactive)
19,GGGAAAAGAUUCAGCUAGATT against Ntn4,-1.16 (inactive)
20,GGUUGGAAUUGUGCAAUAATT against Fbxo48,0.164 (inactive)

# Reference: PubChem BioAssay AID1508600 (Functional Genomics Laboratory (NCATS/FGL), 2020)
